# PglD inh – C. jejuni PglD acetyltransferase inhibitors, primary screen, biochemical, DTNB colorimetric, single point | UDP-N-acetylbacillosamine N-acetyltransferase PglD (Campylobacter jejuni) | purified PglD enzyme, DTNB colorimetric CoA detection | inhibition, % at 12.5 µM | hit rate 0.098% among 360,000; in the data active = inhibition above about 16%, passing the limit was not always enough; inconclusive = no clear call, values can overlap the other calls
# ALR H2O2 inh – inhibitors of human ALR sulfhydryl oxidase, primary screen, biochemical, H2O2 detection, HRP-luminol luminescence, single point | purified ALR, DTT oxidation | FAD-linked sulfhydryl oxidase ALR (Homo sapiens), P55789 | AID 485317, 2010 | hit rate 3.8% among 290,000 | inhibition, % (no concentration beside the values);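 active = mean replicate inhibition above about 79%, with every replicate also reaching it, limit read from the data; inconclusive = only one of the two criteria met; inactive = mean below limit and not every replicate reaching it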
# Casp6 inh – human caspase-6 inhibitors, primary screen, biochemical, VEID-R110 fluorescence, single point, set 2 | inhibition, % at 12.5 µM | purified caspase-6, Z-VEID-R110 cleavage fluorescence | P55212 | hit rate 0.53% among 350,000;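 active = mean inhibition across replicates at least about 35%, with every replicate also reaching that limit, limit read from the data; inconclusive = only one of the two criteria met; inactive = neither criterion met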;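 also: 0% = median of neutral control wells and 100% = no fluorescence left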
# NSD2 inh – NSD2 histone methyltransferase inhibitors, primary screen, biochemical, AlphaScreen, single concentration, set 2. Histone-lysine N-methyltransferase NSD2 (Homo sapiens), O96028. inhibition, % at 12.5 µM. hit rate 0.54% among 310,000. NSD2 peptide methylation, 120 min; in the data active = inhibition above about 50%
# Env fusion inh – inhibitors of HIV-1 Env-driven cell-cell fusion, primary screen, HeLa-JRFL effector, CEM21 target cells, luciferase; hit rate 1.1% among 360,000; inhibition, % at 12.3 µM;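 active = mean replicate inhibition score of at least 50 and every replicate individually at or above 50; inconclusive = only one of the two criteria met; inactive = mean below 50 and not all replicates reaching 50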;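 also: 0% = plate neutral controls and 100% = maraviroc near 300 nM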
# F508del corr – F508del CFTR correction, initial screen, CFBE line, single point | activity (quench increase), % at 7.58 µM | hit rate 0.36% among 350,000 | AID 720511, 2013 | CFBE cells, YFP halide quenching; stimulated with forskolin plus potentiator P3; % fluorescence drop versus neutral controls;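 active = mean added fluorescence quench of at least 8% versus neutral control, with both replicates also reaching 8%; inconclusive = only one of the mean or replicate conditions met; inactive = mean below 8% and not both replicates reaching 8%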;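 also: cells transiently co-express mutant CFTR-F508del with the halide-sensitive YFP; corrector assay measuring rescue of mutant channel to the surface after 24 h compound exposure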
# Starred values were filed as active, the others as inactive; i = inactive; ? = inconclusive; . = no result shown; ! = a repeat was not active; [ ] = dose if it differs, or a comment. An excerpt weighted towards active compounds, which were near 4.1% of everything screened.
SMILES,PglD inh,ALR H2O2 inh,Casp6 inh,NSD2 inh,Env fusion inh,F508del corr
Cc1noc(C)c1S(=O)(=O)Nc1ccc2c(c1)C(=O)N([C@H](C)CO)C[C@H](C)[C@@H](CN(C)Cc1ccc(C(F)(F)F)cc1)OCCCC[C@H](C)O2,6,.,1,.,-7[16.7 µM],2
Nc1nc(N2CCN(c3ccc(Cl)cc3)CC2)n[nH]1,.,98*,-2,0,8,-2
COc1cc2c(C#CCCO)c(-c3ccc(C#N)cc3)oc(=O)c2cc1OC,-2,-13,-1,.,1,-1
NNC(=O)c1cc2sccc2s1,0,98*,0,-1,-18,2
COC(=O)CCN(C)CCC(=O)OC,-8,96*,.,-2,.,.
COc1ccc2c3c([nH]c2c1)[C@H](CO)N(S(C)(=O)=O)CC31CN(CC2CC2)C1,.,.,2,.,4[16.7 µM],-1
COc1ccccc1NC(=O)CSc1nc(SC)ns1,-3,85*,-4,-5,-3,-2
CN(c1ncnc(N)c1[N+](=O)[O-])C1CCCCC1,4,-2,-2,-1,44,1
C=CCn1c(SCC(=O)Nc2nc(C)cs2)nnc1C(C)NC(=O)c1ccccc1Cl (stereo unspecified),.,94*,.,-2,-67,.
COc1ccccc1NC(=O)c1ccc2[nH]c(C)c(C)c2c1,-4,87*,-2,3,-93,-4
O=S(=O)(c1ccccc1)N1CCN=C1SCc1cccnc1,.,100*,-3,-1,-6,1
C[C@@H]1CN([C@H](C)CO)C(=O)c2cc(NC(=O)Nc3ccc(C(F)(F)F)cc3)ccc2O[C@@H](C)CCCCO[C@@H]1CN(C)Cc1ccc(Cl)c(Cl)c1,-3,.,-1,.,8[16.7 µM],2
C[C@@H]1CCCCO[C@@H](CN(C)Cc2ccc3c(c2)OCO3)[C@@H](C)CN([C@@H](C)CO)C(=O)c2cc(NS(=O)(=O)c3ccc(F)cc3)ccc2O1,4,.,-2,.,-34[16.7 µM],2
COc1ccc(-n2nnnc2SCC(=O)c2ccc(O)c(O)c2)cc1,1,.,.,-1,-232,.
Cc1ccc(C(=O)CSc2nnc(-c3ccco3)n2Cc2ccccc2)cc1,-1,2,.,-3,-62,.
CC(=O)N(C)C[C@H]1Oc2cc(-c3ccncc3)ccc2S(=O)(=O)N([C@@H](C)CO)C[C@H]1C,1,.,0,.,15[16.7 µM],-2
COc1ccc(NCc2nnc(SCC(=O)Nc3cccc(C)c3)o2)cc1,-3,99*,.,2,-75,.
O=S(=O)(c1ccc(F)cc1)N1CCCCN2[C@H](CO)[C@@H](c3ccc(-c4ccccc4)cc3)[C@H]2C1,0,.,0,.,.,-2
Oc1ccc(N=Nc2ccccc2)cc1,-4,99*,-2,9,-67,-2
CC(=NNC(=S)Nc1ccc(C)cc1)c1ccccn1,.,.,40*,21,3,16*
CN(C)Cc1cn(CC[C@@H]2CC[C@@H](NC(=O)Nc3ccc4c(c3)OCO4)[C@H](CO)O2)nn1,-1,.,.,.,-9[16.7 µM],-2
CN(C)CCCNC(=O)C[C@@H]1C=C[C@@H](NS(=O)(=O)c2ccc(F)cc2)[C@H](CO)O1,2,.,-1,.,12[16.7 µM],-2
C[C@H]1CN([C@@H](C)CO)C(=O)c2cc(/C=C/c3ccccc3)cnc2O[C@@H]1CN(C)C(=O)C1CC1,.,.,.,.,-8[16.7 µM],2
CC(=O)Nc1ccc(S(=O)(=O)NC2=C(N3CCN(Cc4ccccc4)CC3)C(=O)c3ccccc3C2=O)cc1,5,-7,30,24,32,15*!
CSC1=N/C(=C\c2ccc(C)cc2)C(=O)S1,-5,.,.,-2,.,.
SMILES,PglD inh,ALR H2O2 inh,Casp6 inh,NSD2 inh,Env fusion inh,F508del corr
CC(=O)C1(C)N(O)C(C)(C)C(c2ccco2)=[N+]1[O-] (stereo unspecified),-4,14,.,11,58*,.
COc1cc(C(=O)NC(CCSC)C(=O)OCc2cc([N+](=O)[O-])cc3c2OCOC3)cc(OC)c1OC (stereo unspecified),.,-16,36*,2,8,0
Cn1c(SCc2ccc([N+](=O)[O-])cc2)nc2c(c1=O)SCC2,.,99*,5,1,25,2
COc1ccc(N=C2C(=O)N3CCCc4cccc2c43)cc1,.,99*,-2,6,10,12*
Oc1ccc(Oc2ccc3c(C(F)(F)F)cc(C(F)(F)F)nc3n2)cc1,-2,99*,.,0,-307,.
COc1ccc2c3c(n(C)c2c1)[C@@H](CO)N(CC1CCCC1)CC31CCN(C(C)=O)CC1,.,.,-7,.,.,3
C[C@H]1CN([C@@H](C)CO)C(=O)Cc2cc(NC(=O)CCCCCC(=O)Nc3ccccc3N)ccc2O[C@H]1CN(C)C(=O)Nc1ccc(C(F)(F)F)cc1,2,.,.,.,9[16.7 µM],-1
O=C(N/N=C/c1cc(Br)c(Br)o1)C(O)c1ccccc1 (stereo unspecified),.,-12,40*,15,0,1
CC(C)(C)c1nnc2sc(SCC(=O)c3ccccc3)nn2c1=O,0,98*,.,-7,.,.
CC(=O)c1ccc(-c2cnc3c(NC=O)cc(-c4ccccc4Oc4ccccc4)cn23)cc1,-2,.,-5,-2,56*,2
COc1cccc(C(C2=C(O)CC(C)(C)CC2=O)C2C(=O)CC(C)(C)CC2=O)c1 (stereo unspecified),2,98*,0,-2,32,.
CC(C)C#Cc1ccc([C@@H]2[C@@H](CO)N3CCCCN(C(=O)Nc4ccccc4)C[C@@H]23)cc1,1,.,-1,.,.,-1
CSc1ccc2c(c1)N(CCC1CCCCN1C)c1ccccc1S2 (stereo unspecified),5,99*,2,.,-42,-12
COCCOC(=O)N1C(=O)[C@@]2(c3cc(C#Cc4ccc(OC)cc4)ccc31)[C@H](C(=O)NC[C@H](O)c1ccccc1)[C@H]1C(=O)O[C@H](c3ccccc3)[C@H](c3ccccc3)N1[C@@H]2c1ccc(O)cc1,3,.,6,.,-23[16.7 µM],0
O=C(OCC(=O)N1CCN(c2ccccc2)CC1)c1ccc2ccccc2n1,-1,97*,.,0,-68,.
COc1ccc(S(=O)(=O)Nc2ccc3c(c2)C(=O)N([C@@H](C)CO)C[C@@H](C)[C@H](CN(C)Cc2ccccc2)OCCCC[C@H](C)O3)cc1,-3,.,.,.,-8[16.7 µM],-1
CN(C)CCCNC(=O)[C@@H]1[C@@H](CO)[C@@H]2Cn3c(ccc(-c4ccccc4)c3=O)[C@@H]2N1C,-1,.,-33,.,.,-2
O=C(c1ccc2c(c1)OCO2)N1CCN(c2ccccc2)CC1,-2,98*,.,3,.,.
Cc1cc(C(=O)N2CCCC(Nc3ccc(C(C)C)cc3)C2)nn1C (stereo unspecified),-7,99*,1,2,3,2
COc1cc(-c2nnc(-c3cc(OC)c(OC)c(OC)c3)o2)cc(OC)c1OC,-8,0,.,-2,.,.
N#CCC(=O)Nc1ccc(C(=O)NCc2ccccn2)cc1,.,99*,2,4,1,-1
